Assay results published in the supplement of paper PMC6555819.

Tests used:
Assay in all cases: PBM binding z-score (relative to random genomic background probes); higher = stronger binding; sequences stand for … in GC…GCGATTGACAGCGTAGAATGAAGG
[1] = tested on: RARb homodimer (NR concentration 270 nM)
Method in brief: (§1)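 Ligand-free nuclear receptor dimers were bound for 1 h to custom Agilent 4×180K protein-binding microarrays. Detection used antibodies against each partner (one per run). Binding z-scores rest on regression-normalized fluorescence, with random background probes as the reference.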

[2] = tested on: RARg:RXRa (NR concentration 270 nM, RXRa partner concentration 90 nM)
Method in brief: as §1

[3] = tested on: RARg homodimer (NR concentration 270 nM)
Method in brief: as §1

[4] = tested on: RXRa DBDmut IVT, anti-RXR (DBD mutation: RXRa K156A/R161A, NR concentration 90 nM)
Method in brief: as §1

[5] = tested on: RXRa homodimer (NR concentration 180 nM)
Method in brief: as §1

[6] = tested on: THRa:RXRa (NR concentration 90 nM, RXRa partner concentration 90 nM)
Method in brief: as §1

[7] = tested on: THRa homodimer (NR concentration 90 nM)
Method in brief: as §1

[8] = tested on: VDR homodimer (NR concentration 270 nM)
Method in brief: as §1

Sequence	PBM binding z-score [1]	PBM binding z-score [2]	PBM binding z-score [3]	PBM binding z-score [4]	PBM binding z-score [5]	PBM binding z-score [6]	PBM binding z-score [7]	PBM binding z-score [8]
ATCGAAAGGTCGTGAGGTGATTATACAGAAAGGC	2.49	4.47	3.99	1.6	5.42	3.17	1.15	1.07
CAAACTAGGTCACGAAAGGCCAAAGTCGAATGAC	4.29	5.29	5.81	2.01	3.94	4.33	1.52	1
AATACCGGGTCACTAGGCCAGAGTAGGTACGAAT	2.74	4.17	3.95	1.2	4.15	3.08	0.928	1.22
ATATGTAGGTTATCGGGTCATCCAGTTTGCGCAT	3.46	3.7	2.8	1.33	3.78	3.68	3.07	3.89
TCTTGTAGGTCAGCAGGTTAAGAAAGCTGGCCAA	3.05	4.48	4.43	0.785	3.23	1.97	-0.325	0.0594
CCGACTGGGGCAGAAAGGTTACCGTACCATCCGG	2.49	1.52	1.28	-0.805	1.84	1.18	-0.556	-0.155
CCTAGTTGGTCAAGGTGACACACGCTATAGGTAC	1.8	1.49	1.74	0.165	1.05	2.06	1.65	0.83
TCTATTAGTTGATTAGGGCAACCGTAACAGCGGA	0.955	0.567	0.671	1.16	0.558	0.75	0.547	0.281
CCTAACGGGTCACGAGGTTATAGCACGACGAGCG	3.65	5.84	4.93	1.5	6.09	3.44	0.791	1.91
CGGACTGGGGCATAAGGTTACCATAAGCCAGCCC	1.94	1.83	1.21	-0.836	1.29	2.18	1.39	-0.454
CTCGAAATGTCGTGCTCAGGTGAGTATACCAAAC	0.0938	0.145	0.0439	0.155	-0.16	1.53	0.939	0.16
CGAACTAGGTCATCCAGGACAGTTAATACATTGA	3	3.93	4.66	2.41	2.99	3.54	2.15	2.37
CATACAAGGTCAGCTAGGCCAGAGTAGGGACGGC	3.83	5.19	5.79	2.04	4.4	3.54	1.97	1.65
CCTATTAGTTGACCAAAAGGGCAACCGAAGCTCG	3.11	2.31	1.84	0.787	1.09	0.99	0.0968	0.7
GCTCGGAGGACAAGGTCAGCGCTTTGTCCGTAGA	3.72	3.85	4.29	0.531	3.07	3.23	1.82	0.607
GCTTGTAGATCAAGGTTAAGAATGACTAAGCTAA	0.438	0.397	0.413	0.0922	0.859	1.08	-0.00442	-0.161
TCGAGTAGGTTAGTCGAGGCATTCAGCCAACATA	-0.449	-0.298	-0.249	-0.0873	-0.032	0.444	-0.612	-0.393
TATTGTAGATCAAGCAGGTTAAGAAAGCCTGAGT	0.00937	0.285	0.147	-0.887	0.374	0.288	-0.434	0.132
ATCGAAAGGTCGTCAGGTGAGTATACAGAAAGGC	2.67	4.34	3.83	2.04	4.71	3	1.33	1.8

Sequence	PBM binding z-score [1]	PBM binding z-score [2]	PBM binding z-score [3]	PBM binding z-score [4]	PBM binding z-score [5]	PBM binding z-score [6]	PBM binding z-score [7]	PBM binding z-score [8]
GGAACGAGGGCAAATTGATAGCAGAGTTTGATGG	1.18	1.48	1.67	2.21	1	0.906	-0.171	1.31
GCAGACAGGTGAAACGCAGGTAACTTAGGGTGGC	0.119	0.872	0.154	-0.334	0.754	1.55	-0.353	-0.61
CAAACTCGGTCAAGAGGTCAAAGTCCGCTTCCCG	5.17	7.26	6.13	2.01	6.42	3.9	1.61	3.72
ACTATTAGTTGACTTAGGGCAAACGATACGACGC	0.722	0.773	1.08	0.703	0.56	1.24	0.149	-0.123
ATATGTAAGTTACATCCGGGTCATTCAGGCTATG	2.56	1.71	1.21	1.07	2.15	3.43	2.33	3.16
ACCTCTAGGTAAAAGTTCAGTGAATCCCGAGGAT	2.22	1.17	1.56	0.969	1.22	0.914	-0.324	1.21
ATATGTAGGTTAAGGGCCATTCAGGTTGGTTCGC	1.36	0.896	1.04	0.622	1.21	1.17	0.32	1.15
CCTAGTTAGTCAAGGTCACACACGCTATAGGTAC	4.28	4.36	4.31	2.45	4.3	4.27	4.29	3.3
CGAACTAGCTCATTGACAGGACAGTGAATAGTAA	0.184	-0.00563	0.0455	0.00616	-0.33	-0.0508	-0.291	-0.0514
TCTTGTAGATCAATTGAGGTTAAGAAAGTGCGCT	0.953	0.568	0.0458	1.05	0.886	3.84	0.878	0.579
ATGGAAAGGTCGAAGGTGAGTATACCCACCCGAA	2.68	4.21	3.87	0.318	4.97	2.3	0.00488	0.714
CGAACTAGGTCAGAACAGGACGGTGAAGGATGAT	1.69	2.3	3.17	0.53	1.14	2.43	-0.175	-0.257
AGAATGAGGTTAAGATCAGGAAAACAGAATACAT	0.79	2	1.73	0.917	2.65	2.28	0.529	0.435
TCTGCTAGGTCAGTTGGTCAGCAAACGAGCTGCC	2.52	2.78	3.8	0.526	0.98	1.35	-0.0215	-0.695
CAAACTAGATCACAGAGGTCAAAGTCCGTGCGTA	4.34	4.96	4.25	2.41	5.63	3.64	1.29	5.11
ATCTCTAGGTAACCAATTTCAGTGAATGCCGAAC	0.515	0.324	0.586	0.556	0.198	0.887	0.984	0.312
GATACAGGGTCAGCTAGAGACCAGAGTATGGAAA	2.5	4.48	4.19	0.915	3.99	2.5	0.211	0.881
CGTCCAAGGTCAGAGAGATCAGTGAATGCCGAGT	3.33	4.47	5.03	2.73	3.39	3.31	1.57	1.58
TCTTGTAGATCAATAGGAGGTTAAGAAAGATCGA	0.457	0.595	0.446	1.01	0.992	0.723	-0.311	-0.266

Sequence	PBM binding z-score [1]	PBM binding z-score [2]	PBM binding z-score [3]	PBM binding z-score [4]	PBM binding z-score [5]	PBM binding z-score [6]	PBM binding z-score [7]	PBM binding z-score [8]
ATATGTAGGTAAAGGGTCATTCAGGTTGGTTCGC	4.14	4.11	3.22	2.01	4.98	3.26	1.71	4.15
TCATCTAGGTAAACAGGTGAAAGTCCGTAAGTTA	0.582	0.394	0.147	1.26	0.645	0.888	0.459	0.0533
CGTCCAAGGTCAGAGAGGTCAGTAAATGCCGAGT	5.22	5.95	7.02	3.45	5.43	4.24	2.87	5.99
CAAACTAGGTCAAGGTCAGAGTCGGTTTGTGCCA	4.8	5.32	6.42	2.33	4.6	4.29	3.28	2.79
TAGCCTAGGTCATGGGCTAGTATACCACGCGAAC	2.79	4.26	4.32	-0.132	3.45	3.07	0.81	0.156
CCTAGCTGGTCAAGGTCACACACGCTATAGGTAC	4.06	4.56	4.74	1.82	4.92	3.97	3.76	2.88
ACTATTAGTTGAGACGAGGGCAATCGATAGGTTG	0.955	0.898	0.973	0.801	0.517	2.22	-0.15	1.06
TGTGCTAGGTCAGTTGGTCAGCTAACGAGCTGCC	2.66	2.6	3.48	-0.535	0.793	1.14	-0.0529	-0.504
CCTTACGCGTCACTCCAGGTTATAGCATCGGAGT	0.704	0.409	0.416	0.6	0.294	2.62	1.07	0.782
CCTGCTTGGTCAATGGTCAGCTAAAGCAGCTCGC	0.507	-0.324	0.0947	0.0969	-0.389	-0.501	-0.238	-0.585
ATCTCTGGGTAAAAGTTCAGTGAATCCCGAGGAT	2.6	2.36	2.45	0.812	1.69	0.969	-0.0851	1.53
CCAACTGGGCCAAAGGTCATTGATTCCAATGCTC	4.44	5.57	4.82	1.61	5.9	3.07	0.791	2.39
AGAATGAGGTTATTAAGATCAAGGAATTGCGGTC	0.762	1.21	0.86	2.05	1.86	2.13	0.766	1.61
ATCGAAAGGTCGAAGAGGTGAGTATACACCGTTT	2.74	4.11	4.08	0.936	4.41	2.73	-0.077	0.745
TCGAGTAGGTCACCAATGGGGCATTCAGCTTTCT	3.59	5.11	4.61	0.972	3.44	2.42	-0.0324	0.0095
TAGCCTAGGGCAGATCGGGCCAGTATACGCTATA	-0.161	0.171	0.578	-1.17	-0.16	2.16	-1.07	-0.532
CGTCCAAGGTCAACGTCAGTGAAAGAGACTCGAA	3.98	6.3	7.13	3.49	6.13	4.04	2.55	1.8
ACTATCAGGCCAAGTTTGGGTCACTCAAACAAAG	2.56	2.71	2.11	0.348	0.935	2.93	1.81	0.829
